About 2,000 (36%) of roughly 5,500 compounds were called active. Not shown: some 18% with an inconclusive outcome. No stated cut-off is given here; in the data, active means normalized growth mostly below about 0.91 (no sharp cut-off); inconclusive means no clear call, values can overlap the other calls; inactive means mostly above about 0.92. The list shows a part of the results.
Test: chemical genetic growth profiling, strain panel (AID 1159580);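 further: tested at 20 µM; growth read once vehicle control cultures reached saturation at 30 °C; 1 = growth at the plate median or of vehicle wells; lower values mean less growth of the strain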
Settings: S. cerevisiae deletion strains, growth OD

Measured: normalized growth

CN(C)c1ccc2nc3ccc(=[N+](C)C)cc-3sc2c1
active: locus YDL005C, strain med2, hits give low values 1.1 [resistant] | locus YDR195W, strain ref2 1.25 [resistant] | locus YDR392W, strain spt3, hits give low values 0.624 | locus YGL167C, strain pmr1, hits give low values 1.09 [resistant] | locus YGL253W, strain hxk2, hits give low values 1.11 [resistant] | locus YHR013C, strain ard1, hits give low values 1.18 [resistant] | locus YHR027C, strain rpn1, hits give low values 1.08 [resistant] | locus YJR066W, strain TOR1, hits give low values 0.576 | locus YKR091W, strain srl3, hits give low values 1.07 [resistant] | locus YLL041C, strain sdh2, hits give low values 1.08 [resistant] | locus YNL183C, strain NPR1, hits give low values 0.543 | locus YNL209W, strain ssb2, hits give low values 1.08 [resistant]
inactive: locus YAL021C, strain ccr4, hits give low values 0.991 | locus YAL026C, strain drs2, hits give low values 1.01 | locus YAL030W, strain snc1, hits give low values 1.06 | locus YBL061C, strain skt5, hits give low values 1.05 | locus YBR009C, strain hhf1, hits give low values 1.04 | locus YBR023C, strain chs3, hits give low values 1.07 | locus YBR171W, strain sec66, hits give low values 1.08 | locus YBR231C, strain swc5, hits give low values 0.995 | locus YBR279W, strain paf1, hits give low values 1.07 | locus YCL011C, strain gbp2, hits give low values 1.04 | locus YCL016C, strain dcc1, hits give low values 1.02 | locus YCL069W, strain vba3, hits give low values 1.08 | locus YCR088W, strain abp1, hits give low values 1.07 | locus YDL040C, strain nat1, hits give low values 1.05 | locus YDR001C, strain nth1, hits give low values 1.06 | locus YDR069C, strain doa4, hits give low values 1.06 | locus YDR137W, strain rgp1, hits give low values 1 | locus YDR159W, strain sac3, hits give low values 1.03 | locus YDR297W, strain sur2, hits give low values 1.07 | locus YDR334W, strain swr1, hits give low values 1.05 | locus YDR335W, strain msn5, hits give low values 1.07 | locus YEL003W, strain gim4, hits give low values 0.974 | locus YEL037C, strain rad23, hits give low values 1.06 | locus YEL061C, strain CIN8 (second series), hits give low values 1.04 | locus YER015W, strain faa2, hits give low values 1.05 | locus YER016W, strain bim1, hits give low values 1.05 | locus YER111C, strain swi4, hits give low values 1.08 | locus YER155C, strain BEM2 (second series), hits give low values 0.941 | locus YFR010W, strain ubp6, hits give low values 1.06 | locus YGL173C, strain kem1, hits give low values 1.05 | locus YGL227W, strain vid30, hits give low values 1.08 | locus YGL240W, strain doc1, hits give low values 1 | locus YHR030C, strain SLT2, hits give low values 0.994 | locus YHR079C, strain IRE1, hits give low values 1.02 | locus YHR142W, strain chs7, hits give low values 1.07 | locus YJL092W, strain hpr5, hits give low values 1.05 | locus YJL095W, strain BCK1 (second series), hits give low values 1.07 | locus YJL095W, strain BCK1, hits give low values 1.05 | locus YJL115W, strain asf1, hits give low values 1.07 | locus YJL129C, strain trk1, hits give low values 1.08 | locus YJL154C, strain vps35, hits give low values 1.06 | locus YJL164C, strain tpk1, hits give low values 1.04 | locus YJL166W, strain qcr8, hits give low values 1.02 | locus YKL160W, strain elf1, hits give low values 1.03 | locus YKR026C, strain gcn3, hits give low values 1.07 | locus YLL001W, strain dnm1, hits give low values 1.05 | locus YLL026W, hits give low values 1.05 | locus YLR027C, strain aat2, hits give low values 1.05 | locus YLR113W, strain HOG1, hits give low values 1.07 | locus YLR221C, strain rsa3, hits give low values 1.04 | locus YLR258W, strain gsy2, hits give low values 1.04 | locus YLR262C, strain YPT6 (second series), hits give low values 1.1 | locus YLR320W, strain mms22, hits give low values 0.993 | locus YLR342W, strain FKS1, hits give low values 1.06 | locus YLR357W, strain rsc2, hits give low values 1.12 | locus YLR370C, strain arc18, hits give low values 1.05 | locus YLR384C, strain iki3, hits give low values 1.07 | locus YML120C, strain ndi1, hits give low values 1.04 | locus YMR058W, strain fet3, hits give low values 0.985 | locus YMR125W, strain sto1, hits give low values 1.09 | locus YMR129W, hits give low values 1.05 | locus YMR205C, strain PFK2, hits give low values 1.03 | locus YMR231W, strain pep5, hits give low values 1.04 | locus YNL071W, strain lat1, hits give low values 0.992 | locus YNL248C, strain rpa49, hits give low values 1.11 | locus YNL322C, strain KRE1 (second series), hits give low values 1.04 | locus YNR049C, strain mso1, hits give low values 1.05 | locus YOR001W, strain rrp6, hits give low values 1.06 | locus YOR070C, strain gyp1, hits give low values 1.05 | locus YOR080W, strain dia2, hits give low values 1.06 | locus YOR083W, strain WHI5, hits give low values 1.05 | locus YOR106W, strain vam3, hits give low values 0.994 | locus YOR231W, strain MKK1, hits give low values 1.01 | locus YOR265W, strain rbl2, hits give low values 1.04 | locus YOR270C, strain vph1, hits give low values 0.983 | locus YOR290C, strain snf2, hits give low values 1.03 | locus YPL051W, strain arl3, hits give low values 0.979 | locus YPL078C, strain atp4, hits give low values 1.05 | locus YPL106C, strain sse1, hits give low values 1.05 | locus YPL240C, strain hsp82, hits give low values 1.06 | locus YPL256C, strain CLN2, hits give low values 1.02

— PubChem BioAssay AID1159580 (chemical genetic matrix, 2015)
